Screening results (PubChem)
Only a selection was taken, and hits are over-represented in it overall.
Cycloheximide cs – counter-screen hit for Shiga toxin inhibitors, cycloheximide. max response, %. cell reporter, cycloheximide protein synthesis inhibition counterscreen. 300,000 tested, 12% active. AID 2314; in the data active = max response mostly above about 13%, no sharp cut-off; inactive = mostly below about 14%; also: read at 38.3 µM for the half of the compounds with a filed dose; 0% is about no effect
Shiga toxin inh – inhibitors of Shiga toxin in Vero cells; Vero cells, Shiga toxin protein synthesis inhibition reporter; inhibition, % at 38.7 µM; 290,000 tested, 9.2% active; AID 2315; in the data active = inhibition mostly above about 28%, no sharp cut-off; inactive = mostly below about 43%; also: 0% is about no effect
TbPYK inhibitor – blocks Trypanosoma brucei pyruvate kinase; 410,000 tested, 0.12% active; Q57TT1; TbPYK enzyme, Kinase-Glo Plus ATP luminescence, 45 min; Potency, µM (doses to about 76.8 µM), for inactives: at the highest dose activity, negative = inhibition, usual class: inhibitors; also: potency is read from the fitted curve at half-maximal effect; % is scaled to controls: 0 for no effect and ±100 for the full control effect; nearly all actives have a fitted effect of over 50% in size
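ADP (130 uM final) triggers the TbPYK reaction after compound addition; incubation is 45 min at room temperature. Kinase-Glo Plus is then added and luminescence imaged. Normalized data are fitted to concentration-effect curves.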
Giardia FBPA inh – Giardia lamblia aldolase inhibition; A8B2U2; purified Giardia FBPA; Potency, µM (series often up to 59.6 µM), without a hit: top-dose activity, negative = inhibition, most hits filed as inhibitors; 290,000 tested, 0.71% active; AID 2451; also: potency is read from the fitted curve at half-maximal effect; % is scaled to controls: 0 for no effect and ±100 for the full control effect; nearly all actives have a fitted effect of over 55% in size
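40 nM FBPA preincubated 10 min at RT with compound (up to 57.5 uM final), then substrate plus GAPDH/TPI/NAD/arsenate coupling and diaphorase/resazurin added. Fluorescence read after 20 min at RT, 525/598 nm.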
RE007 growth inh – less growth of the S. pombe RE007 Vpr strain. S. pombe RE007 Vpr strain, BacTiter-Glo ATP luminescence, 24 h. AID 651644. 360,000 tested, 0.21% active. Potency, µM (doses to about 92.2 µM), for the others: at the highest dose activity change, negative = less growth, actives largely listed as inhibitors; active = well fitted falling curve with a large enough effect; inconclusive = small, poorly fitted or top-dose-only effect; inactive = no such curve, though single readings can be large or run the other way; also: potency is read from the fitted curve at half-maximal effect; % is scaled to controls: 0 for no effect and ±100 for the full control effect; nearly all actives have a fitted effect of over 50% in size
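Fission yeast RE007 carrying one integrated HIV-1 vpr copy, seeded at OD 0.01 in PMG+AL medium with 23 nL pinned compound. Grown 24 h at 30 degrees; viability read by BacTiter-Glo luminescence after 5 min.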
LmPK inh – blocks Leishmania mexicana pyruvate kinase activity | Potency, µM (series often up to 57.5 µM), without a hit: at the top dose activity change, negative = inhibition, hits mostly inhibitors | Q27686 | 290,000 tested, 0.37% active | purified LmPK, Kinase-Glo ATP luminescence, 1 h; also: potency is read from the fitted curve at half-maximal effect; % is scaled to controls: 0 for no effect and ±100 for the full control effect
Target sequence (Q27686 whole entry, looked up): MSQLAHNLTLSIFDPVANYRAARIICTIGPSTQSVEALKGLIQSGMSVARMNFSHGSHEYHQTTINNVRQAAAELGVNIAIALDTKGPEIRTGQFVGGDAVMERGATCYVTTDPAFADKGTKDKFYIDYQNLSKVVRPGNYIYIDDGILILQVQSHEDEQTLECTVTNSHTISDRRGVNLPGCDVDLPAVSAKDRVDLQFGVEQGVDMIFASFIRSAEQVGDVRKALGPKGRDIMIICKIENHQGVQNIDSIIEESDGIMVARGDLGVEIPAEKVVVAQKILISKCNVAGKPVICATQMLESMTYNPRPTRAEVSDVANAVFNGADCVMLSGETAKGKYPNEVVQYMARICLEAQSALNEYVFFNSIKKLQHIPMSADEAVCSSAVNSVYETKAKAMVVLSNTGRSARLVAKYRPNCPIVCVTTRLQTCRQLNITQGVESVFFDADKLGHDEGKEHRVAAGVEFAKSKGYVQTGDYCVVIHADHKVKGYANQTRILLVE
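Screened at intermediate enzyme activity to detect both inhibitors and activators: LmPK at 0.1 nM, with a 0.5 nM enzyme column as activation reference. PEP 0.5 mM, ADP 0.1 mM; ATP detected by luminescence after 1 h.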
An asterisk follows results filed as active; ? = inconclusive; / = no result given; + = active, no number; [ ] = dose if it differs, or a comment. Unless noted, calls follow the shape of the dose curve; as a rule, active = well fitted curve in the direction sought with a large enough effect; inconclusive = small, poorly fitted or top-dose-only effect, or another doubt; inactive = no such curve, though single readings can be large; an effect the other way counts as inactive or inconclusive.

SMILES	Cycloheximide cs	Shiga toxin inh	TbPYK inhibitor	Giardia FBPA inh	RE007 growth inh	LmPK inh
Cc1cc(C)n2nc(Nc3ccccc3)cc2n1	28*	88*	2%	-24%	-19%	-1%
CC(C)C1=NN(C(=O)c2cccnc2)C(O)(C(F)(F)F)C1 (centres undefined)	-1	-4	2%	-2%	3%	2%
CC(=O)Nc1ccc(C2=NN(c3ccccc3)C(c3ccccc3)C2)cc1 (centres undefined)	43*	47*	-5%	0%	11%	0%
Clc1cccc(OCCCn2ccnc2)c1	2	-1	-2%	-4%	6%	-1%
N#Cc1cncc(C#Cc2ccccc2)c1	8.8*	17	6%	-2%	-9%	4%
COc1ccc(Nc2nc(N)nc(CSc3nnc(C)s3)n2)cc1	29*	56*	-6%	3%	-10%	-3%
O=C(Nc1ccccc1[N+](=O)[O-])c1cc(S(=O)(=O)N2CCOCC2)cs1	19*	38	-6%	/	-17%	-1%
CN(C(=O)CSc1nc2ccc(NC(=O)COc3ccccc3Cl)cc2s1)c1ccccc1	/	/	-5%	/	/	/
Cc1nn(-c2ccccc2)c(/N=C/c2ccc(O)cc2)c1-c1ccccc1	27*	45	1%	9%	3%	4%
N#Cc1ccc(NC(=O)Nc2ccccc2Br)c2n[nH]nc12	/	/	-8%	/	/	/
Cc1ccc(C(=O)O)cc1NC(=O)Nc1ccc2c(c1)OCO2	20*	73*	-8%	0%	0%	-5%
CCCCC[C@H](O)/C=C/[C@H]1OC(O)C[C@H](O)[C@@H]1C/C=C\CC(=O)O (some centres undefined)	/	/	/	3%	/	/
Oc1ccc(/C=C/c2ccnc3ccccc23)cc1	111*	109*	-6%	-2%	5%	-1%
Cc1cc(Br)cc(C)c1OCC(=O)Nc1ccc(S(=O)(=O)Nc2ncccn2)cc1	/	/	-5%	/	/	/
O=S(=O)(c1ccc2c(c1)OCCO2)N1CCN(S(=O)(=O)c2c(F)ccc(O)c2F)CC1	3	5	/	/	/	/
C/C(=N\Nc1nc(N2CCOCC2)nc(N2CCOCC2)n1)c1cccc([N+](=O)[O-])c1	-2	-2	-1%	-1%	0%	-4%
COc1ccc2c(c1)CC/C2=N\NC(=O)c1ccccc1	64*	75*	-4%	1%	8%	-3%
O=C(COC(=O)COc1ccccc1[N+](=O)[O-])NCc1ccc2c(c1)OCO2	/	/	3%	/	14%	/
CC(C)(C)c1csc(N/N=C/c2cccnc2)n1	37*	127*	1%	-8%	15%	3%
CC(C)(C)c1ccc(NC(=O)C2CCCN(c3cnccn3)C2)cc1 (centres undefined)	16*	34	-9%	-12%	-29%	1%
Clc1ccc(-c2nc(/C=N/N3CCOCC3)c3ccccn23)cc1	30*	63	6%	-17%	3%	4%
CCOC(=O)N1CCN(C(=O)Cc2ccc(C)cc2)CC1	-1	-1	3%	2%	6%	-4%
Cc1cccc(NC(=O)NNC(=O)c2c(Cl)c(C)nn2C)c1	-3	-4	1%	0%	0%	3%
CC(=O)Nc1ccc(OC[C@@H](O)CNC(C)C)cc1	/	/	/	-3%	/	/
CC(=Nc1ccccc1N)c1c(O)n(C)c(=O)[nH]c1=O	50*	76*	-2%	1%	-20%	1%
SMILES	Cycloheximide cs	Shiga toxin inh	TbPYK inhibitor	Giardia FBPA inh	RE007 growth inh	LmPK inh
O=C(CCCOc1ccc(Cl)cc1Cl)N1CCCc2ccccc21	30*	56*	-13%	-3%	-2%	16%
O=C(Nc1nc2ccccc2s1)c1cnccn1	32*	53*	-16%	6%	-25%	10µM*
CC(C)c1ccc(CN(Cc2ccco2)c2cnc(S(C)(=O)=O)nc2C(=O)Nc2ccccc2)cc1	/	/	-8%	/	/	/
O=C(COC(=O)c1ccc(O)cc1)Nc1ccc(Cl)cc1	31*	52	-3%	-6%	2%	3%
COc1cc(O)ccc1-c1nc2ccc(Br)cn2c1Nc1ccccc1C	/	/	-2%	/	/	/
S=C(NCc1cccs1)Nc1ccc(Br)cc1Cl	44*	81*	4%	-4%	3%	-1%
COC(=O)c1ccc(NC(=O)CC2C(=O)N(c3cccc(OC)c3)C(=O)N2Cc2cccs2)cc1 (centres undefined)	/	/	-1%	/	/	/
CCN(CC)S(=O)(=O)c1ccc2c(c1)N(CC(=O)NCCCN1CCN(c3cc(Cl)ccc3C)CC1)C(=O)CO2	/	/	4%	/	/	/
COc1ccccc1C(=O)Nc1nnc(SCC(=O)NC2CCCC2)s1	63*	166*	-3%	/	-5%	0%
O=C(CCNc1ccccc1)c1cccc([N+](=O)[O-])c1	15	10	3%	-4%	11µM*	0%
O=C(O)CC(O)CC(O)/C=C/c1c(C2CC2)nc2ccccc2c1-c1ccc(F)cc1 (centres undefined)	/	/	3%	/	/	/
O=C(Nc1cccc(O)c1)c1cccc(S(=O)(=O)N2CCCCCC2)c1	23*	44*	3%	5%	-6%	-1%
O=c1c2ccccc2cnn1CCOc1ccccc1	-1	-12	?	-2%	-25%	13µM*
O=C(Nc1ccccc1)Nc1cccc(Cl)c1Cl	37*	+	7%	-10%	12%	-1%
CC(C)c1ccc(N2C(=O)N(Cc3ccccc3Cl)c3ccccc3S2(=O)=O)cc1	/	/	0%	/	/	/
CCC(=O)Nc1c(C(=O)Nc2ccc3c(c2)OCCO3)oc2ccccc12	41	88*	0%	-18%	-19%	5%
Fc1ccc(-n2ncc3c(N4CCN(c5ccccc5F)CC4)ncnc32)cc1	/	/	3%	/	/	/
CCN1CCN(c2oc(/C=C/c3ccccc3OC)nc2C#N)CC1	/	/	0%	/	/	/
COc1ccc(S(=O)(=O)N(C)Cc2nc(-c3cccc(C)c3)no2)cc1	/	/	6%	/	/	/
O=c1oc2c(CN3CCCCC3)c(O)ccc2cc1-c1nc2ccccc2[nH]1	12*	13	-4%	-15%	-5%	5%
O=C(Oc1ccccc1)N1CCC2(CCCN(c3ccc(-c4ccccc4)cc3)C2)CC1	/	/	-6%	-5%	/	/
O=c1nccc(N/N=C/c2ccccc2O)[nH]1	27*	31	?	5%	3%	-14%
CCOC(=O)Cc1csc(NC(=O)COc2ccccc2)n1	-2	-5	0%	3%	5%	-2%
Cc1oc(-c2ccccc2Cl)nc1CSc1nncn2c1cc1occc12	/	/	-2%	/	/	/
